Screening data (PubChem BioAssay)
HCMV antiviral: qHTS Assay for inhibitors of the human cytomegalovirus (HCMV). HFF cells, HCMV-luciferase reporter, 72 h; stronger effect = lower value. activity change, negative = inhibition, % at 57.5 µM. actives 4.5% (n = 410,000). AID 1259415, 2018; in the data active = activity change below about -60%; inconclusive = no clear call, values can overlap the other calls; inactive = above about -39%; note: % is set by controls: 0 for no effect and ±100 for the full control effect
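Two-dose cell screen: HFF monolayers treated with compounds and infected with luciferase-expressing HCMV at 1 PFU/cell, 72 h at 37C, then lysed for luciferase measurement.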
HCV inh: qHTS Assay for Inhibitors of Hepatitis C Virus (HCV) | Huh7.5.1 HCVcc-Cre infection, luciferase reporter, 44 h | Potency, µM (top dose mostly 41.8 µM), without a hit: at the highest dose activity change, negative = inhibition, hits mostly inhibitors | actives 3.4% (n = 340,000); note: potency is the fitted concentration of half-maximal effect; % is set by controls: 0 for no effect and ±100 for the full control effect
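Infectious HCV cell culture screen: compound-treated cells (1,000/well, pre-plated 4 h) are infected with HCVcc-Cre at roughly 0.5 moi and grown 44 h. Infection is quantified by luciferase signal after 15 min substrate incubation at room temperature.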
Shiga inhibitor: A qHTS for Small Molecule Inhibitors of Shiga Toxin. Vero cells, Shiga toxin protein synthesis inhibition reporter. actives 9.2% (n = 290,000). inhibition, % at 38.7 µM; in the data active = inhibition mostly above about 28%, no sharp cut-off; inactive = mostly below about 43%; note: 0% is about no effect
Pf growth 48h: Primary qHTS for delayed death inhibitors of the malarial parasite plastid, 48 hour incubation. P. falciparum luciferase growth in erythrocytes, 48 h. Potency, µM (doses to about 28.7 µM), inactives show at the highest dose activity change, negative = inhibition, hits mostly inhibitors. actives 5.9% (n = 310,000); note: potency is the fitted concentration of half-maximal effect; % is set by controls: 0 for no effect and ±100 for the full control effect
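In quantitative HTS format, infected erythrocytes bearing luciferase-reporter parasites were treated for a single generation at 37 C. Luminescence after adding detection reagent served as the growth measure.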
Pf growth 96h: Primary qHTS for delayed death inhibitors of the malarial parasite plastid, 96 hour incubation | AID 504834, 2011 | actives 6.9% (n = 320,000) | P. falciparum luciferase reporter growth, 96 h | Potency, µM (doses to about 28.7 µM), for the others: at the highest dose activity change, negative = inhibition, most hits filed as inhibitors; note: potency is the fitted concentration of half-maximal effect; % is set by controls: 0 for no effect and ±100 for the full control effect
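Erythrocytes infected with luciferase-expressing P. falciparum were dispensed at 2% hematocrit and 0.05% parasitemia (final), then incubated with compounds 96 hours at 37 C in 5% CO2. Luminescence after detection reagent addition reported growth.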
Cycloheximide cs: Cycloheximide Counterscreen for Small Molecule Inhibitors of Shiga Toxin. actives 12% (n = 300,000). max response, %. cell reporter, cycloheximide protein synthesis inhibition counterscreen; in the data active = max response mostly above about 13%, no sharp cut-off; inactive = mostly below about 14%; note: read at 38.3 µM for the half of the compounds with a filed dose; 0% is about no effect
The depositor's hits bear a star; ? = inconclusive; / = no result shown; [ ] = dose if it differs, or a comment. Most compounds without a hit are left out; they make up all but 21% or so of the library. Unless noted, calls come from the whole dose curve; as a rule, active = well fitted inhibition curve with a large enough effect; inconclusive = small, poorly fitted or top-dose-only effect, or another doubt; inactive = no such curve, though single readings can be large or run the other way.

SMILES	HCMV antiviral	HCV inh	Shiga inhibitor	Pf growth 48h	Pf growth 96h	Cycloheximide cs
CCN1CCN(C(C)C(=O)NC2CCCCC2)CC1 (centres undefined)	-33	9%	-3	4%	37%	-2
Cc1ccc(-c2nnc(-c3ccncc3)n2-c2ccc(C)cc2)cc1	8	?	53*	3%	-16%	20*
Cc1nn(-c2ccccc2)c(C)c1NC(=O)COC(=O)c1ccc(NC(=O)CC#N)cc1	-68*	1%	/	/	/	/
CCOC(=O)c1csc(NC(=O)CN2CCCCC2)n1	12	13%	-6	5%[0.00184 µM]	10%	-6
O=C(CN1CCOCC1)N1c2ccccc2Sc2ccc(Cl)cc21	13	/	/	/	/	/
CCc1ccc2nc(N(CCCN(C)C)C(=O)c3ccc(C(=O)c4ccccc4)cc3)sc2c1	-98*	-23%	-7	?	15µM*	-4
COc1cccc2sc(N)nc12	-26	-4%	/	30%	22%	/
Oc1ccc(/C=N/Nc2nc(N3CCCCCC3)nc(N3CCCCCC3)n2)c(O)c1	-89*	?	4	?	19%	6
CCCc1cc(=O)oc2c3c(cc(OCC(=O)NCc4ccncc4)c12)OC(C)(C)CC3	-39	?	-3	-33%	?	-2
O=S(=O)(c1ccccc1)c1nnn2c1nc(Nc1ccccc1)c1cc(Cl)ccc12	16	/	/	/	/	/
CC(CCc1ccccc1)NCCC#N (centres undefined)	0	8%	14	23%	32%	7
O=C1CC(C(=O)O)(c2ccccc2)c2cccc(F)c21 (centres undefined)	33	22%	-7	13%	1%	7
CC(=O)c1c(C)n(C)c2ccc(O)cc12	-7	-6%	-3	/	-98%	-6
NS(=O)(=O)c1cccc(NC(=O)COC(=O)CCC2CCCC2)c1	15	17%	/	/	/	/
Cn1c(=O)c(C(=O)NCCc2ccccc2)c(O)c2ccccc21	16	-22%	10	39%	?	2
COCCN1CCC(CNCc2cn(-c3cc(C)ccc3C)nc2-c2ccccc2)C1 (centres undefined)	-60*	7.9µM*	1	4.7µM*	?	4
CCOC(=O)C1=C(C)NC(C)=C(C(=O)OCC)C1C(=O)OCC(=O)N(C)C1CCS(=O)(=O)C1 (centres undefined)	-38	21%	-13	9%	1%	2
CC(/C=N\NC(=O)Cn1cncn1)=C/c1ccc(C(C)C)cc1	44	0%	81*	23%	20%	24*
O=c1oc(CCCO)cc2ccc(/C=C/c3cccc([N+](=O)[O-])c3)cc12	3	-20%	/	95%	21%	/
O=C(NCc1ccccc1F)c1ccc2c(c1)OCCO2	67	1%	/	42%	9%	23*
N#CCCn1nc(-c2ccccc2)cc1Nc1ccccc1NC(=O)c1cccs1	-2	?	-2	5.2µM*	47%	9
COc1ccc(OC)c(NC(=O)CSC2=NN3CCCC(=O)N=C3S2)c1	4	-22%	-9	-17%	50%	-3
Cc1ccc(NC(=S)N/N=C/c2cccn2Cc2ccccc2F)cc1	11	5%	-3	9.3µM*	?	1
CCN(C(=O)CN1CCN(c2ccc(O)cc2)CC1)c1c(N)n(Cc2ccccc2)c(=O)[nH]c1=O	-5	18%	-10	?	4.7µM*	-4
O=C(Nc1ccccn1)c1ccc(Cl)c([N+](=O)[O-])c1	45	-10%	64*	26%	16%	20*
SMILES	HCMV antiviral	HCV inh	Shiga inhibitor	Pf growth 48h	Pf growth 96h	Cycloheximide cs
O=C(CC12CC3CC(C1)CC(CC(=O)NC1=NCCS1)(C3)C2)NC1=NCCS1	35	4%	2	9.3µM*	/	-4
CSc1ccccc1OCc1cc(C(=O)N2CCN(Cc3nccn3C)CC2)no1	-4	?	-19	-14%	?	-1
O=c1c(=Nc2ccccc2O)c(=O)c2ccccc12	?	-9%	108*	15%	9%	21*
COc1ccc(OC)c(NC(=O)CN2C(=O)NC(C)(c3ccc4c(c3)OCCO4)C2=O)c1 (centres undefined)	?	0%	/	?	?	/
Cc1cc(C)cc(OC(C)C(=O)Nc2ccc3c(c2)n(C)c(=O)n3C)c1 (centres undefined)	48	-11%	-1	-6%	0.93µM*	-3
COc1ccc(CNC(=O)CCc2c(C)nn(-c3ccc(N4CCCCC4)nn3)c2C)cc1	-20	/	/	/	/	/
CC(C)CNC(=O)CN(c1ccccc1)S(=O)(=O)c1ccccc1[N+](=O)[O-]	153	20%	1	?	5.9µM*	-6
Cc1ccsc1C(=O)N1CCCC(N2CCN(c3cccc(Cl)c3)CC2)C1 (centres undefined)	-64*	?	-11	38%	20%	1
Cc1ccc(NC(=S)N2CCC(NC(=O)c3ccc(F)cc3)CC2)cc1C	-29	-21%	-8	-18%	12%	6
COC(=O)c1sc2ncn(CC(=O)NCCc3ccc(OC)c(OC)c3)c(=O)c2c1C	46	-27%	-17	-2%	6%	-1
COCC(=O)Nc1c(C(=O)Nc2cccc(OC)c2)oc2ccccc12	130	?	58*	109%	18%	48*
C=C1[C@@H](CCO)N(S(=O)C(C)(C)C)C[C@@H]1C (some centres undefined)	-13	/	/	/	/	/
O=C(NNC(=O)c1ccccc1O)c1ccc(Cl)c(S(=O)(=O)N2CCc3ccccc32)c1	-72*	?	/	?	-4%	/
CCSc1nc2c(c(=O)[nH]c(=O)n2C)n1CC(O)COc1ccc(Cl)cc1 (centres undefined)	10	/	/	/	/	/
CCOc1ccc(NC(=O)Nc2ccc(Cc3ccncc3)cc2)cc1	?	?	-26	?	?	-5
COc1ccc(CN(C)CC(=O)NCC(=O)Nc2c(C)cccc2C)cc1	-17	-1%	/	-11%	?	/
Cc1ccc(Cn2ccsc2=NC(=O)CCl)cc1	-99*	0.56µM*	45*	?	?	32*
COc1ccc(C2c3[nH]c4ccccc4c3CCN2CCCn2cccn2)c(C)c1C (centres undefined)	9	?	-25	?	12µM*	0
COc1ccc(NC(=O)c2cc(=O)[nH]c3ccccc23)cc1	-17	3%	-3	2%[0.00184 µM]	-1%	8
COC(=O)c1n[nH]c2ccccc12	88	22%	-12	8%	/	-3
Cc1cc(C)c(S(=O)(=O)NCC23C=CC(O2)C2C(=O)N(c4ccccc4)C(=O)C23)c(C)c1 (centres undefined)	-14	12%	-2	0%	53%	3
